Compound activity: PubChem BioAssay, National Center for Advancing Translational Sciences (NCATS)
TGFb SMAD3 inh: inhibitors of TGF-b signaling. HepG2 CAGA-GFP TGF-b/SMAD3 reporter, GFP fluorescence, 18 h; TGF-beta stimulated, 500 pg/mL final. Potency, µM (titrated, usually from 46.1 µM), for the others: at the top dose activity, negative = inhibition, hits mostly inhibitors. hit rate 1.2% among 410,000. AID 588855; note: % is set by controls: 0 for no effect and ±100 for the full control effect; nearly all actives have a fitted effect of over 65% in size
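Smad-responsive CAGA-GFP expression was quantified in HEPG2 cells exposed to compounds and 500 pg/mL final TGF-beta for 18 h at 37 degrees C; unstimulated wells defined full inhibition.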
Anesthetic bind: binds horse apoferritin like a general anesthetic; apoferritin/1-aminoanthracene competitive binding, fluorescence; Potency, µM (top dose mostly 77.5 µM), for the others: at the highest dose activity change, negative = displacement, actives largely listed as inhibitors; hit rate 0.074% among 350,000; note: % is set by controls: 0 for no effect and ±100 for the full control effect; nearly all actives have a fitted effect of over 20% in size
Target sequence (P02791 2-175 limits assumed): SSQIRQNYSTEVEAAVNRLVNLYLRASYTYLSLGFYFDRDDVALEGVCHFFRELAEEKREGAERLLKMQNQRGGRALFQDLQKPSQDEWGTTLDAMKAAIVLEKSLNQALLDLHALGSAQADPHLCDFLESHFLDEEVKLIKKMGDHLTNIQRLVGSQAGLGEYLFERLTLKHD
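Steps: apoferritin (10 uM) was premixed with half-saturated 1-AMA in PBS, compounds were pin-transferred, plates stood 10 min at room temperature, fluorescence was read at 380/535 nm, and curves were fitted with a Hill equation.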
HepG2 viability: HepG2 cytotoxicity, counter-screen for TGF-b inhibitors. AID 588856. HepG2 CAGA-GFP viability, ATP luminescence, 18 h. Potency, µM (highest dose often 46.1 µM), inactives show at the highest dose activity change, negative = cytotoxicity, actives largely listed as cytotoxic. hit rate 0.76% among 410,000
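HepG2 CAGA-GFP cells (1000/well, DMEM with 1% FBS) received compound, then TGF-beta at 500 pg/mL final, and were incubated 18 hours at 37 degrees C. Viability was read by CellTiter-Glo luminescence. Media-only wells were set as complete cell-killing and DMSO as no toxicity.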
ATXN viability: viability counter-screen for ATXN expression inhibitors | Potency, µM (top dose mostly 56.7 µM), usual class: cytotoxic | hit rate 0.49% among 400,000 | S2 cells (HEK-293 line with an ATXN2-luciferase reporter) viability, CellTiter-Fluor protease fluorescence, 24 h | AID 651635; note: nearly all actives have a fitted effect of over 40% in size
ATXN2 expr inh: reduces ATXN2 reporter expression in HEK-293 cells; AID 1745845; Potency, µM (series often up to 57 µM), for the others: at the highest dose activity change, negative = inhibition, most hits filed as inhibitors; hit rate 0.72% among 360,000; HEK-293 ATXN2-luciferase reporter, luminescence, 24 h; note: % is set by controls: 0 for no effect and ±100 for the full control effect; nearly all actives have a fitted effect of over 55% in size
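qHTS (up to 57 uM final) was run with 24 h compound exposure of reporter cells at 37 °C. Each well was multiplexed: SteadyGlo luminescence measured ATXN2-luciferase expression after a fluorogenic Gly-Phe-AFC viability readout (25 uM final).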
An asterisk follows results filed as active; i = inactive; ? = inconclusive; · = not tested or not shown; [ ] = another dose, or the depositor's remark. An excerpt weighted towards active compounds, which were near 2.4% of everything screened. Calls come from the whole dose curve; as a rule, active = well fitted curve in the direction sought with a large enough effect; inconclusive = small, poorly fitted or top-dose-only effect, or another doubt; inactive = no such curve, though single readings can be large; an effect the other way counts as inactive or inconclusive. Potency is the fitted concentration of half-maximal effect.

SMILES | TGFb SMAD3 inh | Anesthetic bind | HepG2 viability | ATXN viability | ATXN2 expr inh
Cc1ccc2c(cnn2C(=O)CCC(=O)N2CCCCC2C)c1 (stereo not given) | 3% | ? | -19% | i | -1%
C=CC[C@@H](CC(=O)N(CCO)Cc1ccccc1)C(=O)NC[C@@H](OC(=O)[C@@H](CC=C)Cc1ccc(F)cc1)c1ccccc1 | ? | · | -25% | ? | ?
Clc1ccc2c(N3CCN(CCCN4CCN(c5ccnc6cc(Cl)ccc56)CC4)CC3)ccnc2c1 | · | · | · | · | -7%[25.6 µM]
O=C(c1ccccc1)C(CCC(CN1CCOCC1)C(=O)c1ccccc1)CN1CCOCC1 (stereo not given) | ? | -19% | -104% | · | 22µM*
COc1ccc(-c2[nH]nc3nc(N4CCN(C(=O)c5ccoc5)CC4)cc(C(F)(F)F)c23)cc1 | ? | · | -39% | 20µM* | 20µM*
CC(=O)/C=C/c1ccc2ccccc2n1 | ? | -8% | 20µM* | i | 2%
O=C(Oc1c(Cl)cc(Cl)c2cccnc12)c1cccc([N+](=O)[O-])c1 | ? | -7% | -5% | i | 20µM*
CCCCn1c(NC(=S)Nc2ccccc2)nc2ccccc21 | 13µM* | 4% | -19% | i | -14%
O=C(COc1ccccc1C(=O)Nc1ccccc1F)Nc1ccc(Br)cc1 | -30% | · | -1% | · | ·
C(=C\c1nc2ccccc2nc1/C=C/c1ccc2c(c1)OCO2)/c1ccc2c(c1)OCO2 | 20% | · | -2% | · | ·
CN(C)CCCN(C(=O)c1cc2cc([N+](=O)[O-])ccc2s1)c1nc2cc3c(cc2s1)OCCO3 | ? | · | -98% | 20µM* | ?
CCOC(=O)c1c(NC(=O)CN(CC)CC)sc2c1CCN(C(=O)OCC)C2 | ? | 7% | -31% | i | -24%
Clc1cccc[n+]1CCc1ccccc1 | -20% | · | -2% | · | ·
CCOc1ccccc1N=Nc1c(C)[nH]n(-c2nc(-c3ccccc3)cs2)c1=O | · | · | · | · | 8%
c1ccc(CNCCCNCCCCNCCCNCc2ccccc2)cc1 | ? | · | 7.9µM* | ? | 28µM*
Oc1c(CNc2ccccc2)cc(COCc2ccccc2)c2cccnc12 | ? | · | -10% | i | ?
CCOC(=O)N1CCN(Cc2ccccc2Cl)CC1 | 5% | -6% | 0% | i | 1%
Cc1cccc(C2=NN(c3ccccc3)[C@H](CO)[C@H]2c2ccc(F)cc2)c1 | 20µM* | 568%[110 µM] | -93% | · | 0%
CC(=O)Nc1cccc(C(=O)OCC(=O)NC(=O)C2CCCCC2)c1 | 3% | · | -15% | · | ·
O=C(CSc1nc(-c2ccc(F)cc2)cc(C(F)(F)F)n1)NCc1ccco1 | -20% | 4% | -5% | i | -1%
CCN(CC)c1ccc(N=Cc2c(C)[nH]c3ccccc23)cc1 | 11µM* | -22% | 2.8µM* | i | -1%
O=C(NCC1CCN(Cc2ccc(Cl)cc2)CC1)C1CCCN(c2ncnc3c2nc2n3CCCCC2)C1 (stereo not given) | -23% | -8% | -21% | ? | ·
CCOC(=O)c1ccc(NC(=O)c2ccc(C)c(S(=O)(=O)N3CCOCC3)c2)cc1 | -6% | -20% | -45% | 28µM* | 25µM*
CC(O)C1C(=O)N2C(C(=O)O)=C(SC3CNC(C(=O)N(C)C)C3)C(C)C12 (stereo not given) | · | · | · | · | 7%
Cc1ccc(/C=C/C(=O)N2CCN(c3ccc(F)cc3)CC2)o1 | -6% | -13% | -6% | i | -16%
SMILES | TGFb SMAD3 inh | Anesthetic bind | HepG2 viability | ATXN viability | ATXN2 expr inh
CCC(C)N(C(=O)Cn1c(=O)cnc2ccccc21)C1CCS(=O)(=O)C1 (stereo not given) | -2% | · | 0% | ? | 4%
CCOC(=O)C1=C(C)OC(=Cc2ccccc2)C1=O | -5% | · | 0% | i | ·
O=C(CCC1CCCN(C(=O)c2cccc(F)c2)C1)N1CCN(c2ccccn2)CC1 (stereo not given) | 0% | -14% | -14% | i | 7%
Cc1cc(-c2ccnc(-n3ncc(C(=O)N(C)CC(O)c4ccccc4)c3C)n2)c(C)s1 (stereo not given) | · | · | · | i | ·
CCOC(=O)N1CCC(N2C(=O)c3ccccc3C2Nc2cc(OC)c(OC)c(OC)c2)CC1 (stereo not given) | 4% | -10% | -23% | i | 3%
O=C(c1cccc(N2CCCC2=O)c1)N1CCC(Oc2cccc(CN3CCN(c4ccccn4)CC3)c2)CC1 | · | · | · | 14µM* | ·
COc1cc(SC#N)ccc1N=Cc1c(C)[nH]n(-c2ccc(Cl)cc2)c1=O | 65% | -11% | 1% | ? | -34%
C/C(=N\NC(=O)C1CCCC1)c1ccc(NC(=O)C(F)(F)F)cc1 | 11µM* | · | -94% | i | 9%
CCc1ccc(C(=O)Nc2nc3ccccc3[nH]2)cc1 | -13% | -14% | -62% | i | 5µM*
C=C[C@@]1(C)CC[C@H]2C(=CC[C@@H]3[C@]2(C)CCC[C@@]3(C)C(=O)O)C1 | · | 7% | · | · | ·
Cc1ccccc1Nc1nc(-c2cccnc2)nc2ccccc12 | 1% | -6% | -12% | i | -19%
O=C(N/N=C/c1cc([N+](=O)[O-])ccc1O)c1ccc(COc2ccc3c(c2)CCC3)o1 | 4.5µM* | -5% | -49% | ? | 7.9µM*
CC(C)C(NS(C)(=O)=O)c1nnc2n1CCN(Cc1cccc3ncccc13)CC2 (stereo not given) | · | · | · | i | ·
CCn1c(-c2ccccc2F)nc2cc(NC(C)=O)cc(C(=O)NCC3CCOCC3)c21 | · | · | · | i | ·
CC(Nc1nc(N2CCCCC2)nc2ccccc12)c1ccccc1 (stereo not given) | ? | ? | 13µM* | · | ·
Cc1cccc(C(=O)Nc2cccc(C(=O)N/N=C/c3ccncc3)c2)c1 | -10% | 3% | 8% | i | 6%
COC(=O)c1c(SCC(=O)Nc2cc(C)cc(C)c2)[nH]c2ccccc2c1=O | 13µM* | -23% | 10µM* | i | ?
CCCc1cc(=O)[nH]c(SCC(=O)NC(=O)OCC)n1 | 0% | -6% | -3% | i | -3%
Cc1cnc(NC(=O)Cc2ccc(C)c(C)c2)s1 | -4% | -16% | -12% | i | 10%
O=C1CC[C@@H](C(=O)N[C@@H](Cc2cnc[nH]2)C(=O)N[C@@H](Cc2c[nH]c3ccccc23)C(=O)N[C@@H](CO)C(=O)N[C@@H](Cc2ccc(O)cc2)C(=O)O)N1 | · | -4% | · | · | ·
Cc1cccc(COC[C@H](Cc2ccccc2)N2CCN(C(=O)c3cccc(C)c3)CCC2=O)c1 | · | -10% | · | 25µM* | -27%
COC(=O)c1sccc1NC(=O)c1c(C)c(-c2cccc(Cl)c2)nc2ccccc12 | ? | -7% | -11% | i | -32%
Cc1nn(Cc2ccc(Cl)cc2)c(C)c1NC(=O)CSc1nc2c(c(C(F)(F)F)n1)CCc1ccccc1-2 | -23% | -8% | 0.63µM* | ? | ?
COc1ccc(F)cc1-c1cc(NC=O)c2ncc(-c3cccc(C(=O)N(C)C)c3)n2c1 | -5% | · | -28% | ? | 25µM*
N#Cc1ccc(C(=O)Nc2ccc3c(c2)N(C2CCCC2)C(=O)c2ccccc2S3)cc1 | 5.6µM* | -9% | -8% | i | -1%
CCOc1ccc(-c2cc(C(=O)NCCCN3CCN(CC)CC3)c3ccccc3n2)cc1 | 29% | 14% | 20µM* | ? | -1%
COc1ccccc1NC(=O)Nc1nc(C(N)C2CCCCC2)cs1 (stereo not given) | ? | · | 11µM* | ? | ?
COc1cc(SC#N)ccc1N=Cc1c(C)[nH]n(-c2ccc(C)c(C)c2)c1=O | ? | -11% | 8.9µM* | 13µM* | 11µM*
